Source: PubChem
Hits are enriched below; roughly 21% of the tested compounds scored in any of these assays.
MRP1 act = activators of MRP-1; H69AR cells + doxorubicin, viability rescue, CellTiter-Glo; viability increase, % at 10 µM; hit rate 0.61% among 140,000;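 active = viability gain under doxorubicin at or above a set limit, the compound median plus 3 SD, cut at about 4.7% in these data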;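 note: MRP-1 overexpressing cells given doxorubicin 25 µM after compound pretreatment; 18-22 h compound pretreatment then 72 h with doxorubicin before readout; 0% = doxorubicin-only wells and 100% = vehicle-treated cells without doxorubicin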
CYP2C19 inh = inhibitors of human CYP2C19; P33261; CYP2C19 Supersomes, luciferin-H EGE luminescence, 30 min; inhibition, % at 5 µM; hit rate 21% among 96,000; AID 778;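 active = CYP2C19 inhibition above a set limit at 5 µM in the primary screen, cut at about 50% in these data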;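 note: plate controls were negative control wells for no effect and 2.5 mM tranylcypromine positive control for full effect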
Target sequence (P33261 whole entry, looked up): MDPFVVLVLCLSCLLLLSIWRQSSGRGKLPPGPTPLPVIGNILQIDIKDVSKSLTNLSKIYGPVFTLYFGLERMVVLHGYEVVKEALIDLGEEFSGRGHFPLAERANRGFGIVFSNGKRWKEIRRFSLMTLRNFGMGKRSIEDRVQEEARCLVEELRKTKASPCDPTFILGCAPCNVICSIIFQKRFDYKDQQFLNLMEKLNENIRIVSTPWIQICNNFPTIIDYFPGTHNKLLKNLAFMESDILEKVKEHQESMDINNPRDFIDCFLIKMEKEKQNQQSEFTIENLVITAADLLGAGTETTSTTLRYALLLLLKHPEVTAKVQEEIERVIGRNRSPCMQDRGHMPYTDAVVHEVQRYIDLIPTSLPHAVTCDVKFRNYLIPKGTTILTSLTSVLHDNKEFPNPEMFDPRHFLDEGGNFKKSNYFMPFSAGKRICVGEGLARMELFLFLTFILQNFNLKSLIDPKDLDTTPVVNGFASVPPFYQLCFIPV
MRP reversal = compounds reversing MRP-mediated drug resistance | H69AR cells + 2 uM doxorubicin, CellTiter-Glo, 72 h | differential viability (reversal), % at 10 µM | hit rate 0.04% among 85,000 | AID 602;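 active = viability drop by adding the cancer drug above about 55%, with treated viability meeting a 40% cutoff, limit read from the data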;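 note: viability without doxorubicin minus viability with 2 µM doxorubicin for each compound; larger differential means the compound sensitizes cells more to doxorubicin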
CYP2C9 act = activators of human CYP2C9. recombinant CYP2C9, luciferin-H conversion, luminescence; active compounds read high; factor 1 = untreated enzyme, 0 = blocked. activation factor at 5 µM. AID 1024. hit rate 1.4% among 96,000;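 active = activation factor of 2 or more for CYP2C9 at a 5 µM dose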;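 note: 0 = sulfaphenazole-blocked wells and 1 = vehicle-only wells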
CYP2C19 act = activators of human cytochrome P450 2C19 | recombinant CYP2C19, luciferin-H EGE luminescence; active compounds read high; 0 = fully inhibited enzyme, 1 = untreated enzyme | activation factor at 5 µM | 96,000 tested, under 10 active;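 active = activation factor of at least 2 at 5 µM in the primary screen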;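 note: 0 = wells with 2.5 mM tranylcypromine and 1 = vehicle-only wells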
CYP2C9 inhib = blocks human cytochrome P450 2C9; P11712; CYP2C9 Supersomes, luciferin-H conversion, luminescence; inhibition, % at 5 µM; hit rate 20% among 96,000;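 active = blocking of liver enzyme CYP2C9 beyond about 50% at 5 µM, limit read from the data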
The depositor's hits bear a star; · = no result shown.

SMILES | MRP1 act | CYP2C19 inh | MRP reversal | CYP2C9 act | CYP2C19 act | CYP2C9 inhib
CCOC(=O)N1CCC(Nc2c(-c3ccccc3)c(=O)c2=O)CC1 | -1 | 33 | -20 | 0.7 | 0.7 | 26
CN(CC(=O)Nn1cnnc1)S(=O)(=O)c1ccccc1 | -1 | 73* | -3 | 0.7 | 0.3 | 26
Cc1cccc(N(C)S(=O)(=O)c2ccc3[nH]c(=O)c(=O)[nH]c3c2)c1 | -2 | -3 | -11 | 0.5 | 1 | 49
Nc1nnc(CSCc2ccc(Cl)cc2Cl)s1 | 2 | · | · | · | · | ·
COc1cccc(-c2cc(C(=O)NC3CCCC3)no2)c1 | -3 | 80* | -16 | 1.9 | 0.2 | -92
CCOC(=O)CC1=C(C(=O)OCC)C(c2ccc(OC)c(OC)c2)C(C#N)=C(N)O1 (stereo not drawn) | 0 | 74* | 4 | 0.1 | 0.3 | 87*
Cc1ccc(OCC(=O)Nc2ccc(F)cc2)cc1 | -1 | 57* | 5 | 0.6 | 0.4 | 36
O=C(NCc1cccc(F)c1)C1CCN(S(=O)(=O)Cc2ccccc2)CC1 | -1 | 12 | 0 | 1 | 0.9 | -2
CC(C)CN(C(=O)c1cc2ccccc2o1)c1c(N)n(CC(C)C)c(=O)[nH]c1=O | -1 | · | · | · | · | ·
O=C(CNS(=O)(=O)c1cccc2nsnc12)NCc1ccc(Cl)cc1 | -3 | 50* | 2 | 0.5 | 0.5 | 52*
Cc1ccc(/C=N/NC(=O)C2(O)c3ccccc3-c3ccccc32)o1 | 1 | · | · | · | · | ·
O=C(CSc1nc2ccccc2[nH]1)c1ccco1 | -1 | 65* | 4 | 0.6 | 0.3 | 39
CCOC(=O)NC(c1cccc(Cl)c1)C1CCCCCC1=O (stereo not drawn) | -1 | 97* | 10 | 0.4 | 0 | 56*
COc1cccc(NC2C=CS(=O)(=O)C2)c1 (stereo not drawn) | 0 | · | -17 | · | · | ·
C=CCOC(=O)C1=C(C)NC(SCC(=O)Nc2ccc(C)c(Cl)c2)=C(C#N)C1c1ccco1 (stereo not drawn) | -6 | 52* | -10 | 0.2 | 0.5 | 79*
CCCc1cc(-c2ccc(O)c(OCC)c2)c(C#N)c(N)n1 | -5 | 90* | -25 | 0.2 | 0.1 | 82*
CCSc1nc(C)cc(Oc2ccc(=O)n(C)n2)n1 | 0 | 11 | 3 | 1 | 0.9 | 0
Clc1ccccc1Cn1nnc2c(NCCN3CCOCC3)ncnc21 | -1 | -12 | 9 | 1.3 | 1.1 | -29
CN(Cc1nc(-c2ccccn2)no1)S(=O)(=O)c1ccc(Br)cc1 | -2 | 61* | -1 | 0.4 | 0.4 | 61*
C=CCn1cnc2c(NCc3ccccc3)ncnc21 | -2 | 70* | -5 | 0.7 | 0.3 | 28
COc1ccccc1C(=O)NCC(=O)Nc1ccccc1 | 0 | 51* | 8 | 0.9 | 0.5 | 9
O=C(Cc1cccs1)N1CCN(S(=O)(=O)c2ccccc2)CC1 | 0 | · | · | · | · | ·
Cc1ccc(C(=O)c2cc([N+](=O)[O-])ccc2N2CCCCC2)cc1 | -4 | · | · | · | · | ·
CCN(CC)S(=O)(=O)c1cccc(C(=O)NC(C(=O)Nc2nnc(C)s2)C(C)C)c1 (stereo not drawn) | 1 | 43 | 2 | 0.2 | 0.6 | 78*
CC(C)(C)C1=Nn2c(nnc2-c2ccccc2F)SC1 | 0 | 78* | · | 0.6 | 0.2 | 43
SMILES | MRP1 act | CYP2C19 inh | MRP reversal | CYP2C9 act | CYP2C19 act | CYP2C9 inhib
O=C(Cn1cnc2c(cnn2-c2ccccc2)c1=O)c1ccc(Cl)cc1 | 4 | -12 | · | 0.9 | 1.1 | 6
CC(=O)[C@H]1[C@H](c2cccc(Cl)c2)C(C#N)(C#N)[C@@H]2c3ccccc3C=CN21 | -4 | · | · | · | · | ·
Cn1cc(C(=O)NC2CCCCCCC2)c(=O)c2cc(S(=O)(=O)N3CCCC3)ccc21 | 0 | 6 | 12 | 0.2 | 0.9 | 84*
C/C(=N/NC(=O)c1cccs1)c1ccc(N2CCOCC2)cc1 | -1 | · | · | · | · | ·
O=C(Cc1cccs1)NNC(=O)c1ccc(F)cc1 | -2 | · | · | · | · | ·
Cc1cc(C)cc(NC(=S)NCc2cccn2C)c1 | -3 | 14 | -9 | 2.1* | 0.9 | -110
Cn1cccc1CC(=O)N/N=C\c1c2ccccc2cc2ccccc12 | -1 | 52* | · | 0.7 | 0.5 | 30
Cc1ccc(NC(=S)Nc2nc(CC(=O)Nc3ccccc3)cs2)cc1 | -3 | 59* | · | 0.7 | 0.4 | 28
CCOC(=O)Cc1csc(NC(=O)c2ccncc2)n1 | -1 | 78* | 1 | 0.4 | 0.2 | 56*
O=C1Nc2ccccc2C12Nc1ccccc1-c1nc3ccccc3n12 (stereo not drawn) | -5 | · | 11 | · | · | ·
COc1ccc(-c2nc(CSCC(=O)N3CCN(c4cccc(C)c4)C(C)C3)c(C)o2)cc1OC (stereo not drawn) | 0 | 73* | · | 0.6 | 0.3 | 37
COc1ccc(/C=C2/SC(c3ccc(C)cc3)=NC2=O)cc1OC | 4 | 41 | · | 0.4 | 0.6 | 61*
Cc1nn(CC(O)Cn2c3c(c4ccccc42)CCN(C)C3=O)c(C)c1Br (stereo not drawn) | 0 | 91* | -23 | 0.2 | 0.1 | 81*
C#CC1(O)CC(C)NCC1(C)CCC#N (stereo not drawn) | 1 | -8 | -19 | 1 | 1.1 | -1
CCCCCCn1c(NCC)nc2c1c(=O)[nH]c(=O)n2C | -2 | -2 | 30 | 1.2 | 1 | -15
CCCN1C2=NCCN2c2cc(C)c(C)cc21 | -2 | -6 | · | 1 | 1.1 | 3
CCOC(=O)Cc1csc(NC(=O)c2cccnc2)n1 | 1 | 14 | · | 0.9 | 0.9 | 10
COc1cccc(C(=O)N/N=C/C(Br)=C/c2ccccc2)c1 | -6 | · | · | · | · | ·
CC(C)CC(OC(=O)c1cccs1)C(=O)NCC1CCCO1 (stereo not drawn) | -1 | 58* | -19 | 0.2 | 0.4 | 84*
CNCc1cc2ccc(C)cc2[nH]c1=O | -4 | -4 | 0 | 0.9 | 1 | 8
O=C(NCc1ccncc1)c1ccc(Br)cc1 | 0 | 51* | 8 | 0.7 | 0.5 | 28
Cc1ccccc1N1CCN(c2ncnc3c2cnn3Cc2ccc(Cl)cc2)CC1 | 3 | 41 | -5 | 0.2 | 0.6 | 76*
CC1CC(C)CN(C(=O)c2ccc3c(c2NCCO)C(=O)c2ccccc2C3=O)C1 (stereo not drawn) | -5 | 94* | -1 | 0.1 | 0.1 | 95*
Cc1cc(C(=O)COC(=O)c2n[nH]c3ccccc23)c(C)n1C | -3 | 43 | -6 | 1.6 | 0.6 | -63
Cc1ccc(S(=O)(=O)N2CCC(C(=O)N3CCC[C@H]3C(=O)NCc3ccco3)CC2)cc1 | -3 | 1 | -1 | 1.1 | 1 | -5
CO/N=C/NC(=O)c1c(OC)ccnc1Oc1cccc(C(F)(F)F)c1 | -3 | 58* | · | 0.9 | 0.4 | 9
CC1(CC(=O)O)SC(=O)NC1=O (stereo not drawn) | -1 | -15 | -9 | 1.4 | 1.1 | -36
COc1ccc(NC(=O)N(CCCN2CCOCC2)Cc2cccnc2)c(OC)c1 | · | · | 17 | · | · | ·
COc1ccc(F)cc1S(=O)(=O)N1CCCC(C)C1 (stereo not drawn) | -2 | 67* | 25 | 1.8 | 0.3 | -79
Cc1ccc(S(=O)(=O)CCC(=O)c2ccc(O)cc2O)cc1 | -2 | 70* | 0 | 1.9 | 0.3 | -91
